# Source: paper PMC4552634, “A New Set of Chemical Starting Points with Plasmodium falciparum Transmission-Blocking Potential for Antimalarial Drug Discovery” (PLoS ONE, 2015)
# Like-named read-outs stand apart in the source and are kept apart here. In all, about 13,000 compounds went through this assay and about 3,200 (25%) showed an effect of 50% or more. This is one part of the list.
# System: P. falciparum stage V gametocytes
# Set-up: BacTiter-Glo ATP luminescence viability of purified stage V gametocytes in 384-well plates, per cent inhibition versus DMSO
# Conditions: 48 h, 5 µM, inhibitor
Structure (SMILES),% Inhibition [%],% Inhibition (% Inhibition) [%]
CC(=O)Nc1cccc(CNCc2ccc(-c3cnc(N4CCCC(C)(C)C4)nc3)cc2)c1 [TCMDC-133549],-38.45,–
CCCCCCNc1cc(C)nc2ccc(OC)cc12.Cl [TCMDC-137623],-4.593,–
C#CCNCc1ccc(-c2ccc(-c3nc4cc(C(F)(F)F)ccc4[nH]3)s2)cc1.O=C(O)C(F)(F)F [TCMDC-132805],-48.9,–
CCCN(C(=O)c1ccccc1C)c1nnc(-c2ccccc2C)s1 [TCMDC-124386],7.474,–
Clc1ccc(CNc2nc(NCCc3cnc[nH]3)nc(NC3CCCCC3)n2)cc1 [TCMDC-139734],-12.92,–
C[C@H](Cc1ccc(C[C@@H](C)NC[C@H](O)c2cccc(Cl)c2)cc1)NC[C@H](O)COc1ccccc1 [TCMDC-131549],104.7,–
CC1CN=C(c2ccc(NC(=O)Nc3ccc(C4=NCC(C)N4)cc3)cc2)N1 (stereo not drawn) [TCMDC-137210],-10.63,–
CC(C)c1ccc(NC(=O)NCCCC2CCCN(CCCCCNC(=O)/C=C/c3ccc(Cl)c(Cl)c3)C2)cc1 (stereo not drawn) [TCMDC-139515],38.89,–
CC(C)(CNCc1cccc(Oc2cccc(C(F)(F)F)c2)c1)c1nc(-c2ccc(Cl)c(O)c2)c(-c2ccnc(N)n2)[nH]1 [TCMDC-141166],55.63,–
CC(=NNC(=S)NCCc1ccccc1)c1ccccn1 [TCMDC-124270],79.29,–
CS(=O)(=O)c1ccc(CCNCc2ccc(-c3ccc(CN(C(=O)c4cccc(C#N)c4)C4CCN(Cc5ccccc5)CC4)cc3)nc2)cc1 [TCMDC-141518],63.72,–
Cc1ccc(NC(=O)c2cc([N+](=O)[O-])ccc2NCc2cccnc2)cc1Cl [TCMDC-124571],7.674,–
CC1CN(c2ncc(-c3ccc(CNC4Cc5ccccc5C4)cc3)cn2)CC(C)N1 (stereo not drawn) [TCMDC-133769],77.63,–
FC(F)(F)c1ccc(NC(=S)N2CCC(CN3CCC(c4c[nH]c5ccccc45)CC3)CC2)cc1 [TCMDC-140191],5.954,–
COCCN1CCN(Cc2ccc(-c3cccc(-c4nc5ccccc5[nH]4)c3)cc2)CC1 [TCMDC-132559],86.66,–
Cc1cc(-c2cnc(N)c(-c3ccc(N4CCN(C)CC4)nc3)c2)cc(C)c1O [TCMDC-133346],-63.65,–
Cc1c(C)c2c(c(C)c1O)CCC(C)(CCC(=O)O)O2 (stereo not drawn) [TCMDC-131686],-4.216,–
COc1ccc(Cc2c(Cl)nc3nc(N)nc(N)c3c2C)cc1 [TCMDC-138055],17.08,–
COC(=O)/C=C/c1ccc(CC(C)NCC(O)c2cccc(C(F)(F)F)c2)cc1 (stereo not drawn) [TCMDC-131448],–,-0.1444
Cc1nc2ccc(/C=C/C(=O)NC3CCC(CCN4CCc5ccc(C#N)cc5CC4)CC3)cc2[nH]1 (stereo not drawn) [TCMDC-139675],-3.608,–

Structure (SMILES),% Inhibition [%],% Inhibition (% Inhibition) [%]
CCCCCCn1c2c(c(=N)c3c1CCC3)CCCC2 [TCMDC-124215],19.97,–
CN(C)C(CNc1ncnc2cc(Cl)ccc12)Cc1ccccc1 (stereo not drawn) [TCMDC-124600],-0.01557,–
COc1cc2c(cc1S(=O)(=O)c1ccc(NC(=O)c3cc4ccccc4s3)cc1)CCN(C)CC2 [TCMDC-133789],17.23,–
Brc1ccsc1-c1nc(NCCC(c2ccccc2)c2ccccc2)no1 [TCMDC-134185],1.138,–
Cc1cc2nc(-c3ccc(C(=O)NC4CCN(Cc5ccccc5)CC4)s3)[nH]c2cc1C [TCMDC-140513],1.433,–
FC(F)(F)c1cccc(CNCCCCCNCc2ccc(Cl)cc2)c1 [TCMDC-140403],31.4,–
CC(C)c1ccc(CN(C)CCCCNC(=O)c2ccc(NC(=O)c3ccc(Cl)cc3)cc2)cc1 [TCMDC-138505],20.72,–
CN1CCN(CCCN(Cc2csc(-c3ccc(CNCc4ccccc4)cc3)n2)C(=O)Nc2ccc3ccccc3c2)CC1 [TCMDC-141642],43.35,–
O=C(C=Cc1ccc(Cl)c(Cl)c1)NCCCCCN1CCCC(CCCNS(=O)(=O)c2cccc3cccnc23)C1 (stereo not drawn) [TCMDC-139594],96.79,–
CC1CCC(NC(=O)c2nn(-c3ccc(Cl)cc3)c(=O)c3ccccc23)CC1 (stereo not drawn) [TCMDC-124775],-0.9327,–
Cc1cccc(OC2CCN(c3ncc(C(=O)NCCCN4CCCC4=O)cc3Cl)CC2)c1 [TCMDC-134057],81.53,–
CC(CO)(CO)NCc1cc2ccc3ccsc3c2c2ccccc12 [TCMDC-137753],1.403,–
O=[N+]([O-])c1ccc(NC(=NCCOc2ccccc2)Nc2ccccc2Br)c(O)c1 [TCMDC-139982],18.66,–
Cc1cc(NCC(C)C)c2[nH]nc(-c3ccccc3)c2n1 [TCMDC-131557],-38.79,–
CC(C)COc1ccc(Cl)cc1Cc1ccc(-c2nc3c(F)c(F)ccc3[nH]2)o1 [TCMDC-136562],72.75,–
Cc1cc(NC(=O)[C@H](CC(C)C)Nc2ccc(C#N)c3ccccc23)ccc1F [TCMDC-136623],-63.41,–
COc1cccc(CN(C(=O)Nc2ccccc2F)[C@H]2C[C@H]3C(=O)Nc4cc(F)ccc4C(=O)N3C2)c1 [TCMDC-134304],17.59,–
COc1ccc(N(c2nc(-c3cc(Cl)ccc3Cl)cs2)C2CCNCC2)cc1 [TCMDC-136654],103.4,–
COc1ccc2nccc([C@@H](O)CN3CCC(NC(=O)C(c4ccsc4)N4CCN(c5ccccc5OC)CC4)CC3)c2c1 (stereo partly drawn) [TCMDC-140994],-19.96,–
COc1cc(CNC(=S)NN=C(C)c2ccccn2)cc(OC)c1OC [TCMDC-137900],55.54,–

Structure (SMILES),% Inhibition [%],% Inhibition (% Inhibition) [%]
OCC1CCN(Cc2cccc(-c3ccc(-c4nc5ccc(F)cc5[nH]4)cc3)c2)CC1 [TCMDC-133934],-11.78,–
CC(=O)c1ccc(N2CCN(CCC3(c4ccc(Cl)c(Cl)c4)COCN(C(=O)c4ccccc4)C3)CC2)cc1 (stereo not drawn) [TCMDC-141761],30.09,–
Cc1ccc(C(=O)N2CCN(Cc3nccs3)CC2)cc1 [TCMDC-140738],3.888,–
O=C(NCc1ccc(Cl)c(Cl)c1)c1cccc(C2CCCN(Cc3ccc4nc[nH]c4c3)C2)c1 (stereo not drawn) [TCMDC-133067],-29.33,–
CC(C)CNCc1ccc(-c2cccc(CN(CCCN3CCN(C)CC3)C(=O)/C=C/c3ccccc3)c2)cc1 [TCMDC-140542],91.48,–
Cc1cccc2[nH]c(-c3ccc(-c4ccc(CNCC(C)C)cc4)cc3)nc12 [TCMDC-132803],16.22,–
NC(N)=NN=Cc1c2ccccc2c(Cl)c2ccc(Cl)cc12 [TCMDC-137911],98.76,–
CSCCCN1CCC(O)(c2ccc3oc(C(=O)Nc4ccc5sc(C)nc5c4)cc3c2)CC1 [TCMDC-124646],11.7,–
C[C@H](NC(=O)[C@H](Cc1ccccc1)NC(=O)OC(C)(C)C)C(=O)N[C@@H](CC1CCCCC1)C(O)CN (stereo partly drawn) [TCMDC-137178],-9.62,–
CN1CCC(N(Cc2ccc(-c3ccc(C(F)(F)F)cc3)nc2)C(=O)Cn2c(CCc3cccc(F)c3F)cc(=O)c3ccccc32)CC1 [TCMDC-141407],27.49,–
CCNC[C@@H](O)[C@H](Cc1ccccc1)NC(=O)c1cc2c3c(c1)c(CC)cn3CCS(=O)(=O)N2C [TCMDC-135800],27.6,–
O=C(/C=C/c1ccc(Cl)c(Cl)c1)NCCCCCN1CCC(NC(=S)Nc2ccc(Cl)cc2Cl)CC1 [TCMDC-135902],24.59,–
O=C(N[C@H]1CCN(Cc2ccc(OCCN3CCCC3)c3ccccc23)C1)c1ccc(Cl)c(Cl)c1 [TCMDC-140268],76.23,–
COc1cc2nc(N3CCC(CNC(=O)/C=C/c4ccccc4F)CC3)nc(N)c2cc1OC.Cl [TCMDC-138163],35.62,–
CCCCNC(=O)c1[nH]c2c(NC(=O)COc3ccccc3)cccc2c1-c1cccc(NC(=O)C(N)CO)c1 (stereo not drawn) [TCMDC-140060],-98.74,–
Nc1nc(N)c2cc(CNc3ccc(Cl)c(Cl)c3)ccc2n1 [TCMDC-141974],-49.67,–
CC(C)C1C(O)=C(c2ccc3ccccc3c2)C(=O)N1Cc1ccsc1 (stereo not drawn) [TCMDC-141810],16.73,–
CCCCC1=CC2C(=O)C(C(=O)OC)=CN=C2C=C1OCc1ccccc1 (stereo not drawn) [TCMDC-137492],62.56,–
C=CCc1cc(Br)ccc1OCCCOc1c(N)nc(N)nc1N [TCMDC-131367],16.05,–
Cc1cccc2[nH]c(-c3ccc(-c4cccc(CN5CCC(C(N)=O)CC5)c4)cc3)nc12 [TCMDC-132694],-8.961,–
